# How the values were obtained:
# Test in all cases: DAPPL (digital affinity profiling via proximity ligation, sequencing); 10 mM Tris-HCl pH 7.5, 50 mM NaCl, 1 mM DTT, 4% glycerol, room temperature, 30 min; GST-TFs on glutathione beads, 16-mer random dsDNA library, 0.1% formaldehyde crosslink after washing; high values mean tight binding
# Conditions in all cases: protein: recombinant; tags: N-terminal GST; dsDNA, one strand shown
# [1] = target: T1, FLI1 (Homo sapiens, UniProt Q01543 1-452)
# T1 sequence: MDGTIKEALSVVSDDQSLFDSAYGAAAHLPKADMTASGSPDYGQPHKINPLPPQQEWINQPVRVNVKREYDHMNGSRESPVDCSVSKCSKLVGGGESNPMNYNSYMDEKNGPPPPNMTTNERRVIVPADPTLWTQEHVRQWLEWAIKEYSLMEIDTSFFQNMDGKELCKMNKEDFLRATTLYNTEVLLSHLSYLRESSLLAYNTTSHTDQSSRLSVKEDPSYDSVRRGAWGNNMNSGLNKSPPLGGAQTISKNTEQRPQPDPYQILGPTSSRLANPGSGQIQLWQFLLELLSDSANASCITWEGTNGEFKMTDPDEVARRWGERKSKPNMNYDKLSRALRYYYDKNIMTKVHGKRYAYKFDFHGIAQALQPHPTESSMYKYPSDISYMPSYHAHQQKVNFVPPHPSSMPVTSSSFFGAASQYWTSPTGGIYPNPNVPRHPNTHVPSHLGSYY
# Outline: (§1)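 Yeast served to express human transcription factors as GST fusions, which were then captured on glutathione beads and labelled with DNA barcodes. Pooled with a tag-only sample, they were incubated with 200 nmole of a 16-mer random double-stranded DNA library for 30 min at room temperature in Tris/NaCl/DTT/glycerol buffer, washed, crosslinked with 0.1% formaldehyde, ligated by proximity, amplified by PCR and sequenced. Dividing each hexamer's read frequency for a factor by its frequency for the tag-only sample gives the binding signal.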
# [2] = target: T2, ELK1 (Homo sapiens, UniProt P19419 1-428)
# T2 sequence: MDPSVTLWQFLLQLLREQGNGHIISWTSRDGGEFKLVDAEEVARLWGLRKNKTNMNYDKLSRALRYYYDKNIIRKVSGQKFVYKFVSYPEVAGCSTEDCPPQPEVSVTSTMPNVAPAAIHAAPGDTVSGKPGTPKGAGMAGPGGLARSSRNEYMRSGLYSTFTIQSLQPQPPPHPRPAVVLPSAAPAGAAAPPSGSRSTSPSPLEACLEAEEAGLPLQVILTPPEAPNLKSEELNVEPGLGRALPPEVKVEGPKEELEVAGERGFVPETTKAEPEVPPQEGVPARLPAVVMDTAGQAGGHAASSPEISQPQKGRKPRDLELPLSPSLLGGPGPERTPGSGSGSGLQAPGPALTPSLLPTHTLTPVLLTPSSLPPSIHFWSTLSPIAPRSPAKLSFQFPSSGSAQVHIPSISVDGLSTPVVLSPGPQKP
# Outline: as §1
# [3] = target: T3, GABPA (Homo sapiens, UniProt Q06546 1-454)
# T3 sequence: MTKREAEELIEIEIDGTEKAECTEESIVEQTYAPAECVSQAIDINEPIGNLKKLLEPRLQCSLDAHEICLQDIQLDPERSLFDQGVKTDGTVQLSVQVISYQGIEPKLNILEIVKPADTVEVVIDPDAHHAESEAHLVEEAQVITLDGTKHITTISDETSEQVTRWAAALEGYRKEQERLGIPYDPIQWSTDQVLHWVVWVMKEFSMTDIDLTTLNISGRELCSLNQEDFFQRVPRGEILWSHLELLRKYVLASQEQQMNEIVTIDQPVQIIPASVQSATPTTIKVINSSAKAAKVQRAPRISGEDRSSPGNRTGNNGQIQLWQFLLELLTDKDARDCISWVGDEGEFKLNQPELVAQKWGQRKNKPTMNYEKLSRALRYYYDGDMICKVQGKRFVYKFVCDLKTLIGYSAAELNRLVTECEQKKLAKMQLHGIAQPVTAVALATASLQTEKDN
# Outline: as §1
# [4] = target: T4, ERG (Homo sapiens, UniProt P11308 1-479)
# T4 sequence: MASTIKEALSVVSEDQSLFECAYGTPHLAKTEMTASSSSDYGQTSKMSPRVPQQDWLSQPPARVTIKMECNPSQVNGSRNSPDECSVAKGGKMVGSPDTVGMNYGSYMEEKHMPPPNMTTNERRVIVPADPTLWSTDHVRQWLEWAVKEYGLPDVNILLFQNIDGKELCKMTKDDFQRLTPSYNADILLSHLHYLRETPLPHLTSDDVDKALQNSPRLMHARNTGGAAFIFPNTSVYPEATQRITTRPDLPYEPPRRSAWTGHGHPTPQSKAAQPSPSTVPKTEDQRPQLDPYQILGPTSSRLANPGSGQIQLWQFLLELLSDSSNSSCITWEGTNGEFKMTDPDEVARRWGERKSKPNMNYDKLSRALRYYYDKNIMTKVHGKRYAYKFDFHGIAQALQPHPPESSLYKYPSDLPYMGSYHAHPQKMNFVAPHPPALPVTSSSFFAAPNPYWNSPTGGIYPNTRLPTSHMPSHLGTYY
# Outline: as §1
# [5] = target: ELF1 (Homo sapiens, UniProt P32519 1-619)
# Outline: as §1
# [6] = target: T5, EHF (Homo sapiens, UniProt Q9NZC4 1-300)
# T5 sequence: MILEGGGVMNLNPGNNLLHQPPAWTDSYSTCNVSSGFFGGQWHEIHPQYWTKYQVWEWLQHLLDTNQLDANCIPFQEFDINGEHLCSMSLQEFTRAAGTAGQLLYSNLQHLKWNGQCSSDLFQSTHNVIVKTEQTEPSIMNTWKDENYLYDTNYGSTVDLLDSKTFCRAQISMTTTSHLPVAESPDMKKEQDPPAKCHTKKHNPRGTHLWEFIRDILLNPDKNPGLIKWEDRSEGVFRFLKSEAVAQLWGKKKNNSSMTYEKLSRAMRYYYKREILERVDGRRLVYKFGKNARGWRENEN
# Outline: as §1
# [7] = target: SPIB (Homo sapiens, UniProt Q01892 1-262)
# Outline: as §1
# [8] = target: T6, ELK3 (Homo sapiens, UniProt P41970 1-407)
# T6 sequence: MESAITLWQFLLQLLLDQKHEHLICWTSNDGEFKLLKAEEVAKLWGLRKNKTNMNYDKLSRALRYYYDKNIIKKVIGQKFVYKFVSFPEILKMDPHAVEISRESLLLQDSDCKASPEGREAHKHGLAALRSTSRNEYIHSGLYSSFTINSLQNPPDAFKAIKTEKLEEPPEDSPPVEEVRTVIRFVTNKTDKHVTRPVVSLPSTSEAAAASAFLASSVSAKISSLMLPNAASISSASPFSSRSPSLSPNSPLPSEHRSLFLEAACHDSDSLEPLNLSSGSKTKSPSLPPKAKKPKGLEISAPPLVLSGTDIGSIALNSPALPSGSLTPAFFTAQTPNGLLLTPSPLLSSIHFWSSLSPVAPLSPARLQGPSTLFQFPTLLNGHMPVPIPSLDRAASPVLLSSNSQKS
# Outline: as §1
# [9] = target: T7, SPIC (Homo sapiens, UniProt Q8N5J4 1-248)
# T7 sequence: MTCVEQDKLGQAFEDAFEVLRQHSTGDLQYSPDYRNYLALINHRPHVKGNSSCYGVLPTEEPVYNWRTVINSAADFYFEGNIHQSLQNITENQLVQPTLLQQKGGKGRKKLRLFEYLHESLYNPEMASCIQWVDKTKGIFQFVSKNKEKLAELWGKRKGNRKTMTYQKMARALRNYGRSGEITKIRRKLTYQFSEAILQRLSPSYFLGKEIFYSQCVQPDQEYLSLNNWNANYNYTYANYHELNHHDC
# Outline: as §1
# [10] = target: T8, ELK4 (Homo sapiens, UniProt P28324-2 1-405)
# T8 sequence: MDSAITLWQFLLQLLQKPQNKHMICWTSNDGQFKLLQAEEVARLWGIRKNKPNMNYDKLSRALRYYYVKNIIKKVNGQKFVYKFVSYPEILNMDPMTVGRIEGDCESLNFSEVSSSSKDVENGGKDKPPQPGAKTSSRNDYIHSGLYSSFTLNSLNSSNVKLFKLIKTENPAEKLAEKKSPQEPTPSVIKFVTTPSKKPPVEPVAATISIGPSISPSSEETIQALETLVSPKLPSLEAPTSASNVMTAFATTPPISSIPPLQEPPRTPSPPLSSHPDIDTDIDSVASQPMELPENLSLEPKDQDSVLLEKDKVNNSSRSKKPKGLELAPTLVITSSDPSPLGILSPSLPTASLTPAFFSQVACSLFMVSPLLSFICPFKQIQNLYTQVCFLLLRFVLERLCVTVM
# Outline: as §1
# [11] = target: T9, ELF3 (Homo sapiens, UniProt P78545 1-371)
# T9 sequence: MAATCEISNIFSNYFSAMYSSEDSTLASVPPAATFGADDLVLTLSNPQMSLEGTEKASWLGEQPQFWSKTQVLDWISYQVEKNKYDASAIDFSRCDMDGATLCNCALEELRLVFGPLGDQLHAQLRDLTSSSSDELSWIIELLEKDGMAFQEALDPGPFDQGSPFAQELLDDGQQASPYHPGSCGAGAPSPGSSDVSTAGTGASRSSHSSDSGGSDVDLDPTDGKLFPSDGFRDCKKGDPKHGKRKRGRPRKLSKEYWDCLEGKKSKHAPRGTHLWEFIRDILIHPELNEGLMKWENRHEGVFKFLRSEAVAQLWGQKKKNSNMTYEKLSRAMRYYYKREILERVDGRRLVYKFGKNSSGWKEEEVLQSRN
# Outline: as §1
# [12] = target: ETV1 (Homo sapiens, UniProt P50549 1-477)
# Outline: as §1
# [13] = target: T10, ETV3L (Homo sapiens, UniProt Q6ZN32 1-361)
# T10 sequence: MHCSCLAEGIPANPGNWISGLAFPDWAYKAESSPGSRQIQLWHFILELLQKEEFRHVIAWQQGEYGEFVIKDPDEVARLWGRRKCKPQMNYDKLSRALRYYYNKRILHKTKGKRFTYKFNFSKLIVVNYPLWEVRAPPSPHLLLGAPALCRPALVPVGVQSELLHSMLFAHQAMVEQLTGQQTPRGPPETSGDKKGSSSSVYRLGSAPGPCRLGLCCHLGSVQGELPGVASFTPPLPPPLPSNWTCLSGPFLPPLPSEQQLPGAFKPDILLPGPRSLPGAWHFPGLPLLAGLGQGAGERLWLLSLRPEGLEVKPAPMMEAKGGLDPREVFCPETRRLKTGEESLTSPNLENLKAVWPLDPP
# Outline: as §1
# [14] = target: T11, ETV7 (Homo sapiens, UniProt Q9Y603 1-341)
# T11 sequence: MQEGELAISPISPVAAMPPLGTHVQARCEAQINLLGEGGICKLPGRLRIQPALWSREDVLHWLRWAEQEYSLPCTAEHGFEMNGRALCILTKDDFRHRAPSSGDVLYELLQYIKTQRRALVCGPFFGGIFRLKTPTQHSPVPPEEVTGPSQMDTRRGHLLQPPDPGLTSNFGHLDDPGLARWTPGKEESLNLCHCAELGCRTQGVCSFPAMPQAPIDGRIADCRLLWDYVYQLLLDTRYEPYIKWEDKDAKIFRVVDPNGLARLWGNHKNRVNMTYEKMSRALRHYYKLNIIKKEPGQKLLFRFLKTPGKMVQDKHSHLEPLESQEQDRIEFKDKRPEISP
# Outline: as §1
# [15] = target: T12, ETV3 (Homo sapiens, UniProt P41162-2 1-143)
# T12 sequence: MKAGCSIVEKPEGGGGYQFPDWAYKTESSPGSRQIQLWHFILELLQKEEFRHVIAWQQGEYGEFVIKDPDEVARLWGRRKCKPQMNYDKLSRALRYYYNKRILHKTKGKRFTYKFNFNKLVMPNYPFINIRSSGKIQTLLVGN
# Outline: as §1
# [16] = target: ETV6 (Homo sapiens, UniProt P41212 1-452)
# Outline: as §1
# SPIB, sequence (Q01892 whole entry): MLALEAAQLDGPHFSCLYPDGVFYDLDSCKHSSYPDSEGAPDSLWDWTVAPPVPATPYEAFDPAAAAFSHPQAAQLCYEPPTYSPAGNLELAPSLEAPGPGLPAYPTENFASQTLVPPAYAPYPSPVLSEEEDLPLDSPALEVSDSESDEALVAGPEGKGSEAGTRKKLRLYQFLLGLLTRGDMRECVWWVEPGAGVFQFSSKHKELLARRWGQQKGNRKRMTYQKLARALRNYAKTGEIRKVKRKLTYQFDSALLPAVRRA
# ETV1, sequence (P50549 whole entry): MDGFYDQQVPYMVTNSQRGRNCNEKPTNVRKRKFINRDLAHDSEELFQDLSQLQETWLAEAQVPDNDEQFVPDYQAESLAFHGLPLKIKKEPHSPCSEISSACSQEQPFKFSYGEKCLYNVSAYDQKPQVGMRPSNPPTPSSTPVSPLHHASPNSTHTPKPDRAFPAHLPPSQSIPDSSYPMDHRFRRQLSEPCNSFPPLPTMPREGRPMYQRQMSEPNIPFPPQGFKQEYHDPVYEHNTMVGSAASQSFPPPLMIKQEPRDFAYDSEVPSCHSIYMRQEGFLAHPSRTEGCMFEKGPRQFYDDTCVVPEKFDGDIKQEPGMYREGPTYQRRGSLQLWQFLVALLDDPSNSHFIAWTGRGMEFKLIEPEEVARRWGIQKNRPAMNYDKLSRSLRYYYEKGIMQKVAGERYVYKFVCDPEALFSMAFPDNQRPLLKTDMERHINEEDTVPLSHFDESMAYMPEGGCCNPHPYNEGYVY
# ELF1, sequence (P32519 whole entry): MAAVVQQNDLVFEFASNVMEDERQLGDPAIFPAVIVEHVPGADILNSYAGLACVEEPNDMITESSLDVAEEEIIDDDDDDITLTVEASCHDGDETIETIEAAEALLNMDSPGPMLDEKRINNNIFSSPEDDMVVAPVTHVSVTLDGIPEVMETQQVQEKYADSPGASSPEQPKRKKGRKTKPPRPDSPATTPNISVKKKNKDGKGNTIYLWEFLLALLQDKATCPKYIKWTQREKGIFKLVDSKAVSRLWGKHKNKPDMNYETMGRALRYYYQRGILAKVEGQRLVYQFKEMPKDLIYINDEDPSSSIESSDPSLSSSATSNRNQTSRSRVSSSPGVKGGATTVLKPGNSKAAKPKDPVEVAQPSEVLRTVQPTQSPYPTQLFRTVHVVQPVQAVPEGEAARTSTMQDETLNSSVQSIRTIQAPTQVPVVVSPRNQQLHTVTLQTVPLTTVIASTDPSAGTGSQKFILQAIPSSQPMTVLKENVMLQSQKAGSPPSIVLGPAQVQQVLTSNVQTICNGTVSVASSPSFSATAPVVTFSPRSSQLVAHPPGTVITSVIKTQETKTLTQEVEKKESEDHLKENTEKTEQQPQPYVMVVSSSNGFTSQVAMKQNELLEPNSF
# ETV6, sequence (P41212 whole entry): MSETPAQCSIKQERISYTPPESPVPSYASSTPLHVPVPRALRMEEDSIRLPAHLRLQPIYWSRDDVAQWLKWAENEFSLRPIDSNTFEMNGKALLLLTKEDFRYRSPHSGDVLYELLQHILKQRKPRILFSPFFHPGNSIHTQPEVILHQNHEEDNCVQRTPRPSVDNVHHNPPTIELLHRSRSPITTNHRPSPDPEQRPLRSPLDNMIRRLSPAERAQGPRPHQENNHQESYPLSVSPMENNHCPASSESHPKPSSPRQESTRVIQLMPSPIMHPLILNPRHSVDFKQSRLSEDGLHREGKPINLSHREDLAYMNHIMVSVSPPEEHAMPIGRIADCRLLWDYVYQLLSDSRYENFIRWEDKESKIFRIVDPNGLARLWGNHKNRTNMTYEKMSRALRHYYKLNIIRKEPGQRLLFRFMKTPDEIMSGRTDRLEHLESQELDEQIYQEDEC
sequence,measurement,setting,value
TAAAGG,binding signal,[1],"1.04 fold enrichment (6-mer frequency, TF over GST control)"
same,binding signal,[2],"1.03 fold enrichment (6-mer frequency, TF over GST control)"
same,binding signal,[3],"1.03 fold enrichment (6-mer frequency, TF over GST control)"
same,binding signal,[4],"1.03 fold enrichment (6-mer frequency, TF over GST control)"
same,binding signal,[5],"1.08 fold enrichment (6-mer frequency, TF over GST control)"
same,binding signal,[6],"1.12 fold enrichment (6-mer frequency, TF over GST control)"
same,binding signal,[7],"1.03 fold enrichment (6-mer frequency, TF over GST control)"
same,binding signal,[8],"1.1 fold enrichment (6-mer frequency, TF over GST control)"
same,binding signal,[9],"1.11 fold enrichment (6-mer frequency, TF over GST control)"
same,binding signal,[10],"1.07 fold enrichment (6-mer frequency, TF over GST control)"
same,binding signal,[11],"1.1 fold enrichment (6-mer frequency, TF over GST control)"
same,binding signal,[12],"1.03 fold enrichment (6-mer frequency, TF over GST control)"
same,binding signal,[13],"1.04 fold enrichment (6-mer frequency, TF over GST control)"
same,binding signal,[14],"1.09 fold enrichment (6-mer frequency, TF over GST control)"
same,binding signal,[15],"1.09 fold enrichment (6-mer frequency, TF over GST control)"
same,binding signal,[16],"1.07 fold enrichment (6-mer frequency, TF over GST control)"

# From paper PMC7862700, “An all-to-all approach to the identification of sequence-specific readers for epigenetic DNA modifications on cytosine”
